Results: PubChem BioAssay (NCI)
The panel holds about 83,000 compounds, 20% with a hit somewhere; the sample as a whole holds those more often.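 Growth was measured after 48 h exposure to one concentration of compound in 96-well plates. Values under 10 count as active.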 Activity calls are given as the source filed them.

Tested on: HL-60(TB) leukemia
Experiment: NCI-60 one-dose screen, 48 h (100 = growth as untreated, 0 = no growth, -100 = all killed)
Details: 10 µM unless noted

Row | SMILES | growth
1 | COc1ccc(CCN2C(=O)CSC2=S)cc1 | 54.6% (inactive)
2 | C[C@@H]1C[C@H]2C(=O)O[C@@H](C)C(NC(=O)[C@H](Cc3cc(F)cc(F)c3)NC(=O)Nc3ccc(C4CC4)cc3F)C(=O)N3CCC[C@H]3C(=O)N3CCCC[C@H]3C(=O)N[C@@H](CO)C(=O)N2C1 (some centres undefined) | 11.5% (inactive)
3 | NC1C2CCC1CN(c1cnc(C(=O)Nc3cc(F)cc4cccnc34)cn1)C2 (centres undefined) | 9.98% (active)
4 | Cc1ccc(/C=C/CC(=O)Nc2ccc(C(=O)Nc3ccc(F)cc3N)nc2)cn1 | -19.6% (active)
5 | CCCC/C(=C\c1ccc(O)c(O)c1)C(=O)NC(Cc1ccccc1)C(=O)C(=O)NCCc1ccc(OC)cc1 (centres undefined) | 92.5% (inactive)
6 | NS(=O)(=O)c1ccc(Nc2nc(N/N=C/c3ccccn3)nc(Nc3ccccc3)n2)cc1 | 2.68% (active)
7 | CC(C)C(=O)Nc1ccc(-c2nc(-c3cccc(O)c3)c(-c3ccnc(Br)c3)[nH]2)cc1 | -40.4% (active)
8 | CC1COc2c(N3CCN(C)CC3)c(F)cc3c(=O)c(C(=O)N/N=C/c4cc[nH]c4)cn1c23 (centres undefined) | 20.3% (inactive)
9 | Nc1nc(-c2cccc([N+](=O)[O-])c2)c(N=Nc2ccc(Br)cc2)s1 | 100% (inactive)
10 | Brc1ccccc1/C=N/Nc1nc(N/N=C/c2ccccc2Br)nc(N2CCOCC2)n1 | 80.5% (inactive)
11 | Nc1ncc(-c2ccc3ncnc(N4CCc5cc(F)c(F)cc54)c3c2)cn1 | 37.1% (inactive)
12 | Cc1[nH]c(C(=O)Nc2ccccc2OCc2cccc(C(=O)NC3CCCNC3)c2)c(Cl)c1Cl (centres undefined) | -53.9% (active)
13 | O=C(Nc1ccc(Br)cc1)Nc1nc2ccc([N+](=O)[O-])cc2s1 | -44.3% (active)
14 | CC(=O)C1=C(C)NC(NN)=NC1c1cccc(Cl)c1 (centres undefined) | 115% (inactive)
15 | O=C(CCCCCC/C=C\c1csc(Br)n1)NO | 78.5% (inactive)
16 | Oc1[nH]c2ccccc2c1Nn1c(N=N/C=c2/ccc3c(c2)C=NN=3)n[nH]c1=S | 139% (inactive)
17 | COc1c(N2CC3CCCNC3C2)c(F)cc2c(=O)c(C(=O)N/N=C/c3ccccc3)cn(C3CC3)c12 (centres undefined) | 73.6% (inactive)

Row | SMILES | growth
18 | O=C(N/N=C/c1ccc([N+](=O)[O-])s1)c1[nH]c2ccc(Br)cc2c1-c1ccccc1 | -28.9% (active)
19 | CC(=C(c1ccc(OCCN2CCCC2)cc1)c1ccc(OCCN2CCCC2)cc1)c1ccc(Cl)cc1 | -53.7% (active)
20 | C#Cc1cc(C(=O)Nc2ccc(CNCCN3CCOCC3)c(C(F)(F)F)c2)ccc1C | 86% (inactive)
21 | CC(C)(C)OC(=O)NCc1ccc(CNc2c([N+](=O)[O-])cnc3ccccc23)cc1 | 49.1% (inactive)
22 | NC(=S)n1c(=O)n(-c2cccc(C(F)(F)F)c2)c(=O)c2cc(-c3ccc(F)cc3F)ccc21 | -46.8% (active)
23 | COc1ccc(-c2cc(-c3ccc(N4CCOCC4)cc3)n3c(n2)nc2ccccc23)cc1OC | 71% (inactive)
24 | Nc1nc(N)c2c(n1)NC(c1ccc(C(F)(F)F)cc1)CC(c1ccc(Nc3nc(NCCO)nc(Nc4ccc(Cl)cc4)n3)cc1)=N2 (centres undefined) | -28.3% (active)
25 | COc1cc(Cn2cc3c(c2)-c2onc(CN4CCOCC4)c2CC3)cc(OC)c1OC | 99.9% (inactive)
26 | Cn1ccnc1C(=O)/C=C/c1ccc(CNC(=O)c2ccc(F)cc2)cc1 | -4.42% (active)
27 | CCCCCN1C(=O)/C(=c2\sc3n(c2=O)C2C(NN=3)N(CC)C(=O)N2CC)c2cccc(C)c21 (centres undefined) | 11.9% (inactive)
28 | Cc1ccc(C(=O)CSc2nnc(-c3ccc(-c4ccc(Cl)cc4)nc3C)o2)cc1 | 103% (inactive)
29 | CCOc1ccc([C@H]2C(C(=O)c3ccc(Cl)cc3)C3(N[C@@H]2c2ccccc2)C(=O)Nc2ccc(Br)cc23)cc1 (some centres undefined) | 15.2% (inactive)
30 | CS(=O)(=O)Nc1cc(-c2ccc3ncc(C#N)c(N[C@H](CO)c4ccccc4)c3c2)cnc1Cl | 25% (inactive)
31 | COc1ccc(/C=N/NC(=O)c2[nH]c3ccc(Br)cc3c2-c2ccccc2)o1 | -20.2% (active)
32 | CN1CCN(Cc2ccc(NC(=O)c3cncc(C#Cc4cnc5ccc(OCC6COC6)nn45)c3)cc2C(F)(F)F)CC1 | -42.8% (active)
33 | O=S(=O)(NCCCNc1nccc(-c2[nH]c(-c3ccccc3)nc2-c2ccc(F)c(O)c2)n1)c1ccc(C(F)(F)F)cc1 | -3% (active)
34 | CCOC(=O)c1c(Nc2ccccc2)nn2c(N)c(C#N)c(-c3ccc(F)cc3)nc12 | 72.6% (inactive)
